TDP1 cell CPT: qHTS for Inhibitors of human tyrosyl-DNA phosphodiesterase 1 (TDP1): qHTS in cells in presence of CPT. chicken DT40 Tdp1-/-;hTDP1 cells + 20 nM CPT, ATP luminescence, 48 h. Potency, µM (titrated, usually from 46.2 µM), without a hit: at the highest dose activity change, negative = growth inhibition, hits mostly inhibitors. actives 12% (n = 420,000); further: potency means the concentration at half of the fitted maximal effect; on the % scale 0 is the no-effect control and ±100 the full control effect; nearly all actives have a fitted effect of over 55% in size
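Cell growth measured by CellTiter-Glo luminescence after a minimum 48 h, 37 C compound exposure with 20 nM CPT in Tdp1-knockout DT40 cells stably expressing hTDP1, seeded 400/well; qHTS titration format.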
TGFb inhibitor: qHTS for Inhibitors of TGF-b. HepG2 CAGA-GFP TGF-b/SMAD3 reporter, GFP fluorescence, 18 h; TGF-beta stimulated, 500 pg/mL final. Potency, µM (titrated, usually from 46.1 µM), inactives show at the top dose activity, negative = inhibition, most hits filed as inhibitors. actives 1.2% (n = 410,000). AID 588855, 2011; further: potency means the concentration at half of the fitted maximal effect; on the % scale 0 is the no-effect control and ±100 the full control effect; nearly all actives have a fitted effect of over 65% in size
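Inhibition of TGF-beta-driven CAGA-GFP reporter expression in HEPG2 cells is measured by cellular GFP fluorescence after 18 h stimulation with 500 pg/mL recombinant TGF-beta in 1% FBS medium at 37 degrees C.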
HepG2 viability: qHTS for Inhibitors of TGF-b: Cytotox Counterscreen | HepG2 CAGA-GFP viability, ATP luminescence, 18 h | Potency, µM (titrated, usually from 46.1 µM), without a hit: top-dose activity change, negative = cytotoxicity, most hits filed as cytotoxic | actives 0.76% (n = 410,000); further: potency means the concentration at half of the fitted maximal effect
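HepG2 CAGA-GFP cells (1000/well, DMEM with 1% FBS) received compound, then TGF-beta at 500 pg/mL final, and were incubated 18 hours at 37 degrees C. Viability was read by CellTiter-Glo luminescence. Media-only wells were set as complete cell-killing and DMSO as no toxicity.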
TDP1 cell noCPT: qHTS for Inhibitors of human tyrosyl-DNA phosphodiesterase 1 (TDP1): qHTS in cells in absence of CPT; DT40 Tdp1-/- hTDP1 cells, no CPT, ATP luminescence, 48 h; Potency, µM (titrated, usually from 46.2 µM), for the others: top-dose activity change, negative = growth inhibition, most hits filed as inhibitors; actives 15% (n = 420,000); AID 686978, 2013; further: potency means the concentration at half of the fitted maximal effect; on the % scale 0 is the no-effect control and ±100 the full control effect; nearly all actives have a fitted effect of over 55% in size
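Chicken DT40 Tdp1-/- cells complemented with human TDP1, screened without camptothecin (DMSO vehicle only), 400 cells/well. Compounds pin-transferred, cells incubated at 37 °C for at least 48 hr. Growth read as ATP-dependent luminescence (CellTiter-Glo, 30 min at RT).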
IL1B secr inh: qHTS for Inhibitors of Inflammasome Signaling: IL-1-beta AlphaLISA Primary Screen. AID 743279, 2014. THP-1 LPS/ATP IL-1B secretion, AlphaLISA, 16 h; stronger effect = lower value. activity change, % at 57.5 µM. actives 4.7% (n = 360,000); in the data active means activity change below about -50%; inconclusive means mostly about -30% to -49%; further: on the % scale 0 is the no-effect control and ±100 the full control effect
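THP-1 cells pretreated 1 hr with compounds (up to 57.5 uM final), then stimulated with LPS (250 ng/mL final) plus ATP (1.25 mM final); secreted IL-1B measured by AlphaLISA after 16 hr, decreased signal indicating inhibition.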
TDP1 inh: qHTS Assay for Inhibitors of Tyrosyl-DNA Phosphodiesterase (TDP1). Tyrosyl-DNA phosphodiesterase 1 (Homo sapiens), Q9NUW8. Potency, µM (series often up to 130 µM), for inactives: at the top dose activity change, negative = inhibition, hits mostly inhibitors. recombinant TDP1, AlphaScreen DNA substrate cleavage. AID 485290, 2010. actives 0.28% (n = 350,000); further: potency means the concentration at half of the fitted maximal effect; on the % scale 0 is the no-effect control and ±100 the full control effect; nearly all actives have a fitted effect of over 40% in size
Target sequence (Q9NUW8 whole entry, looked up): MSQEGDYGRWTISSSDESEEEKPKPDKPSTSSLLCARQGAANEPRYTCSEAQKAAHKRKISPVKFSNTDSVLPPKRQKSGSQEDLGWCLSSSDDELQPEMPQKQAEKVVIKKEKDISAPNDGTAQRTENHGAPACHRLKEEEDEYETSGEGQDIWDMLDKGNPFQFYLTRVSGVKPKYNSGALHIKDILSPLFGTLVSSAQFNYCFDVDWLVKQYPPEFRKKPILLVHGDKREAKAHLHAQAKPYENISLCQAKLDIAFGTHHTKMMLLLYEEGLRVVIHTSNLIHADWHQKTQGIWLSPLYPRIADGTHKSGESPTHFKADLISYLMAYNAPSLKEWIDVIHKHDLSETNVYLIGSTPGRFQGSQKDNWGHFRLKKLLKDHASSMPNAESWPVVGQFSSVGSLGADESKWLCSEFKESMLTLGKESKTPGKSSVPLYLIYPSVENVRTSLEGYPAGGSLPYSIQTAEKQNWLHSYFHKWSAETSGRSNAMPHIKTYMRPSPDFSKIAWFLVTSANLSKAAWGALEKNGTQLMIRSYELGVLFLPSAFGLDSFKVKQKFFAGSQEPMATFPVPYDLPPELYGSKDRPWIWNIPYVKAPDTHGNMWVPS
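Tdp1 1 nM final; 15 min RT w/ cpd; substrate 15 nM, 5 min; beads 10 ug/ml, 10 min; AlphaScreen read. Neg ctrl: no enzyme.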
* = called active by the depositor; ? = inconclusive; nt = no result shown; [ ] = dose if it differs, or a comment. In the library only some 19% were active in any assay of this set; here they are far more common. Unless noted, the call rests on the fitted dose curve; in most records, active means well fitted curve in the direction sought with a large enough effect; inconclusive means small, poorly fitted or top-dose-only effect, or another doubt; inactive means no such curve, though single readings can be large; an effect the other way counts as inactive or inconclusive.

SMILES	TDP1 cell CPT	TGFb inhibitor	HepG2 viability	TDP1 cell noCPT	IL1B secr inh	TDP1 inh
O=[N+]([O-])c1ccc(-c2nn(-c3ccccc3)cc2/C=N/n2c(-c3ccncc3)n[nH]c2=S)cc1	?	6%	-39%	18µM*	17	nt
COc1ccc(OC)c(Cc2nnc(CCC(=O)NCc3nc4ccccc4s3)o2)c1	-1%	-19%	-16%	-3%	6	8%
CCOC(=O)c1ccccc1Nc1cn(C(C)=O)c2ccccc12	3.7µM*	-15%	-21%	4.6µM*	25	0%
Cc1ccc(CN(Cc2ccco2)C(=O)COc2ccc(Cl)cc2Cl)cc1	?	?	-25%	18µM*	nt	2%
CCOC(=O)c1cn2nc(Oc3ccc(OC)cc3)ccc2n1	?	34%	51%	6.5µM*	4	nt
CC(C)(C)c1nn(-c2ccccc2)c2[nH]c(=O)c(CNCc3ccc4c(c3)OCO4)cc12	18µM*	?	-57%	?	42	10%
COc1ccccc1-c1nc(C#N)c(N2CCN(Cc3ccccc3)CC2)o1	?	-2%	3%	23µM*	-17	-7%
CN(C)S(=O)(=O)c1ccc(N2CCCC2)c(C(=O)N2CCN(S(=O)(=O)c3ccccc3F)CC2)c1	?	-4%	-10%	-23%	-17	-8%
Nc1ccn([C@@H]2O[C@H](C(=O)N3CCSC3)[C@@H](O)[C@H]2O)c(=O)n1	-3%	-5%	-8%	25%	19	nt
CC(/C=C/C=C(\C)C(=O)O[C@@H]1O[C@H](CO[C@@H]2O[C@H](CO)[C@@H](O)[C@H](O)[C@H]2O)[C@@H](O)[C@H](O)[C@H]1O)=C\C=C\C=C(C)\C=C\C=C(/C)C(=O)O[C@@H]1O[C@H](CO[C@@H]2O[C@H](CO)[C@@H](O)[C@H](O)[C@H]2O)[C@@H](O)[C@H](O)[C@H]1O	8%	nt	nt	3%	nt	-15%
CCOc1ccc(CCNC(c2nnc(-c3ccccc3)o2)c2ccccc2Cl)cc1OCC (stereo not drawn)	15µM*	?	-12%	15µM*	nt	0%
COC(=O)c1ccc(CNC(=O)CCNC(=O)c2ccco2)cc1	-11%	6%	1%	17%	10	-3%[56.1 µM]
COc1ccccc1C(CNC(=O)CNC(=O)c1ccccc1Cl)N1CCCC1 (stereo not drawn)	0%	-1%	-5%	4%	5	0%
NC(=O)c1ccsc1NC(=O)c1ccc(S(=O)(=O)N2CCCC2)cc1	?	-2%	-47%	?	-2	5%
COc1ccc(C2=CC(=O)CC(c3ccc(F)cc3)C2)cn1 (stereo not drawn)	15µM*	-25%	-3%	?	-16	nt
Cc1ccccc1C(=O)N1c2ncnn2C2(CCCCC2)[C@@H]2CCCC[C@@H]21	?	-14%	-12%	?	nt	6%
O=C1CC(c2ccc(Cl)cc2)c2cc3c(cc2N1)OCCO3 (stereo not drawn)	?	-6%	-21%	?	nt	9%
O=C(CN(Cc1ccc(F)cc1)S(=O)(=O)c1ccccc1)N1CCCCC1	?	0%	6%	16µM*	-11	-2%
CC(=O)NCCc1ccc(O)c(O)c1	nt	nt	nt	nt	nt	-10%
COc1ccc(-c2c(=O)n(OCc3ccccn3)c3ccccc3[n+]2[O-])cc1OC	-29%	0%	-16%	?	3	2%
O=C(Nc1cc(Br)ccc1O)c1cnn2c(C(F)F)cc(C3CC3)nc12	-13%	-20%	-3%	16µM*	6	0%
O=C(NC1CCCCC1)C(c1ccc2ncccc2c1)N(Cc1ccc2c(c1)OCO2)C(=O)c1ccc2c(c1)OCCO2 (stereo not drawn)	?	1%	12%	26µM*	-2	5%
CCn1c(CNC(=O)c2ccccc2Br)nnc1SCC(=O)Nc1nncs1	-6%	0%	-23%	-12%	-5	-5%
CC12c3ccccc3C(c3ccccc31)C1C(=O)N(c3cccnc3)C(=O)C12 (stereo not drawn)	?	-3%	8%	15µM*	20	2%
CCc1ccc(CNC(=O)CCc2c(C)nn(-c3ccc(N4CCCCC4)nn3)c2C)cc1	?	?	-18%	?	nt	10%
SMILES	TDP1 cell CPT	TGFb inhibitor	HepG2 viability	TDP1 cell noCPT	IL1B secr inh	TDP1 inh
COc1ccccc1NC(=S)N(CCCN(C)C)Cc1cc2cc3c(cc2[nH]c1=O)OCO3	-1%	4%	3%	-16%	-23	2%
Cc1ccc(CNC(=O)CSc2nc3ccsc3c(=O)n2-c2ccc(Br)cc2)cc1	?	?	-10%	?	nt	0%
CC1=C(C(=O)Nc2ccccc2C)C(c2sccc2C)n2ncnc2N1 (stereo not drawn)	1%	-1%	0%	0%	nt	1%
CN(CC(=O)Nc1cccc(F)c1)C(=O)/C=C/c1cc(Br)ccc1OC(F)F	4.6µM*	-28%	-4%	5.8µM*	-29	-2%
COC(=O)c1scc(-c2ccc(C)cc2)c1S(=O)(=O)N1CCN(c2cccc(OC)c2)CC1	9.2µM*	?	-22%	5.8µM*	nt	8%
Cc1cc(C)c2sc(N(CCCN(C)C)C(=O)CN3C(=O)c4ccccc4C3=O)nc2c1	?	?	-65%	?	0	4%
Cc1cccc(Cn2cc(C(=O)c3ccccc3)c(=O)c3cc4c(cc32)OCO4)c1	?	0%	0%	?	nt	7%
O=c1cc(-c2cccnc2)oc2c1ccc1ccccc12	?	?	-19%	23µM*	nt	nt
O=C(CSc1nc(C2CCCCC2)nc2ccccc12)N1CCCC1	?	-23%	-14%	?	-81*	11%
CCN(Cc1ccccc1)S(=O)(=O)c1ccc(C(=O)N(CCCN(C)C)c2nc3c(F)cccc3s2)cc1	?	-27%	-24%	?	-77*	11%
CC1(C)CC[C@]2(C(=O)O)CC[C@]3(C)C(=CCC4[C@@]5(C)CC[C@H](O)C(C)(C)C5[C@H](O)C[C@]43C)C2C1 (stereo partly drawn)	3%	nt	nt	-20%	nt	16%[56.1 µM]
COCCCn1c(C2CCCCC2)nc2oc3cc(OC)ccc3c(=O)c2c1=O	?	1%	-1%	21µM*	4	0%
CC(C)(C)c1cc(NC(=O)CCl)n(-c2ccccc2)n1	?	-8%	9%	21µM*	-93*	0%

Source: PubChem
